# Measured values from PubChem BioAssay AID488789 (Broad Institute, 2010).
# Entries with a potency or affinity are not part of this list. Inconclusive results are not listed. Unmarked numbers belong to inactive results.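 The calls were made as follows: active = samples whose fitted half-maximal inhibition concentration is no more than ten times the top valid dose tested; inconclusive = flat response between -70 and -30, or invalid curve fit; inactive = flat within 30 of zero, potency above limit, or signal rising.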
# Biological target: Trypsin (Sus scrofa) (UniProt P00761)
# Sequence (P00761 whole entry, looked up): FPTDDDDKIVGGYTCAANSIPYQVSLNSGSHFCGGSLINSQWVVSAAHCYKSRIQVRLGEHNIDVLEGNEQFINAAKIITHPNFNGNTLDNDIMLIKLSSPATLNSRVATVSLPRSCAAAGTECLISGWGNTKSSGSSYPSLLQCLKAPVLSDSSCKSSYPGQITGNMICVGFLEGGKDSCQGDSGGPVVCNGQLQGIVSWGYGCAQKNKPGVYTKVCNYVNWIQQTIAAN
# Test: trypsin protease activity blockade – biochemical, quenched peptide fluorescence, cherry-pick, selectivity assay for Rce1 protease inhibitor project, dose response (AID 488789);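 also: more negative means stronger trypsin inhibition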
# Details: porcine trypsin, quenched peptide cleavage fluorescence; series mostly up to 10 µM; activity change, negative = inhibition: at the top concentration
row,Compound,"activity change, negative = inhibition"
1,Cc1ccsc1/C=N/NC(=O)c1nnn(-c2nonc2N)c1C(C)C,4.12%
2,COc1cc2ccccc2cc1C(=O)N(CCN(C)C)c1nc2ccc(C)cc2s1,-0.713%
3,COCCN1C(=O)/C(=C/c2ccc(Oc3ccc([N+](=O)[O-])cn3)c(OC)c2)SC1=Nc1ccccc1,10.9%
4,Nc1nnnn1/N=C/c1ccccc1OCc1ccc(Cl)cc1Cl,0.248%
5,OC1CCN(C(c2ccc3ncccc3c2)c2nnnn2C2CCCCC2)CC1 (configuration not stated),-1.46%
6,Cc1cccc(NS(=O)(=O)c2ccc(C)c(C(=O)OCC(=O)Nc3cc(C)on3)c2)c1,1.4%
7,C[n+]1c2n(c3ccccc31)N=C(c1cc(C(C)(C)C)c(O)c(C(C)(C)C)c1)CS2,5.04%
8,CC1CCC/C(=C\Nc2ccccc2C(=O)O)C1=O (configuration not stated),8.07%
9,CCC(C)(C)c1ccc(OCCCC[n+]2cccc(C)c2)c(C(C)(C)CC)c1,15.5%
10,O=C(N/N=C/c1cn(Cc2ccccc2)c2ccccc12)c1cc(O)cc(O)c1,-6.64%
11,O=C(Nc1ccc(N2CCOCC2)c(Cl)c1)c1cc2ccccc2o1,8.34%
12,COC(C[C@@H](O)C[C@H](O)[C@H](C)OCc1ccccc1)OC,6.39%
13,Cc1nc(-c2ccc(Cl)cc2)sc1C1(C)CC(c2ccccc2Br)=NO1 (configuration not stated),18.1%
14,CC(/C=N\NC(=O)CN1CCN(S(=O)(=O)c2ccc(C)cc2)CC1)=C\c1ccccc1,7.87%
15,COc1cc2c(cc1OC)C(C)=NC1(CCCCC1)C2,-10.1%
16,CCCOc1ccc(-c2c(C(=O)N/N=C/c3cccs3)nnn2-c2nonc2N)cc1,21.4%
17,CCC(C)(C)c1ccc(OCCCC[n+]2cccc(C)c2C)c(C(C)(C)CC)c1,-5.25%
18,Cc1cc(N)c2cc(NC(=O)/C=C/c3ccccc3Cl)ccc2n1,14.5%
19,CC(C)C[C@H](NC(=O)c1nc[nH]c1C(=O)N1CCNCC1)C(=O)OCc1ccccc1,6.55%

row,Compound,"activity change, negative = inhibition"
1,O=C(Nc1cccc2ncccc12)c1cccnc1,-0.86%
2,CCOc1ccc(N(CC(=O)NC2CC3CCC2C3)S(=O)(=O)c2ccccc2)cc1 (configuration not stated),-1.05%
3,CCN(C(=O)COC(=O)c1cc(-c2cccs2)nc2ccccc12)C1CCS(=O)(=O)C1 (configuration not stated),7.15%
4,CCNC(=S)NNC(=O)CCn1cc(C)cn1,-2.65%
5,Cc1nc(SC(C(=O)c2ccccc2)c2ccccc2)nc2ccccc12 (configuration not stated),3.6%
6,O=C(NCCc1c[nH]c2ccccc12)OCCSS(=O)(=O)O,-8.16%
7,CCOC(=O)C1CCCN(C(=O)CCn2nnnc2CN2CCOCC2)C1 (configuration not stated),21%
8,CCOC(=O)c1c(NC(=O)COc2ccccc2F)sc2c1CC(C)(C)NC2(C)C,0.00696%
9,CC(=O)OCC(=O)[C@@]12OC3(CCCC3)O[C@@H]1C[C@H]1[C@@H]3CCC4=CC(=O)C=C[C@]4(C)[C@@]3(F)[C@@H](O)C[C@@]12C,17.7%
10,CCN(Cc1ccccc1)c1ccc(/C=N/N=C(N)N)cc1,3.18%
11,CC1(C)CC2CC(C)(CN2S(=O)(=O)c2ccc(N)cc2)C1 (configuration not stated),-1.27%
12,COc1ccccc1NC(=O)/C(=C\c1cccnc1)NC(=O)c1ccc(C)cc1,1.96%
13,O=C(c1cn(-c2ccccc2)nc1-c1cccs1)N1CCN(c2ccccc2)CC1,27.7%
14,COc1ccc(C(CNC(=O)COc2cc(C)c(Cl)c(C)c2)N2CCCCC2)cc1 (configuration not stated),3.11%
15,Cc1ccc(SCc2c(C(=O)N/N=C/c3ccccc3)nnn2-c2nonc2N)cc1,1.99%
16,Cc1ccc2c(C)c(C(=O)N(Cc3ccc(F)cc3)C3CCS(=O)(=O)C3)oc2c1 (configuration not stated),10.8%
17,COc1cccc(-c2cc(C(F)(F)F)n3ncc(S(=O)(=O)c4ccccc4)c3n2)c1,3.61%
18,CCCCCCCCCCOC(=O)Cn1c(COc2ccc(C)cc2)[n+](C)c2ccccc21,0.202%
